# Assay outcomes: PubChem BioAssay, Center for Chemical Genomics, University of Michigan
# Dicer inh: human Dicer pre-microRNA cleavage inhibition; Q9UPY3; cat-ELCCA pre-miR-21 Dicer processing, chemiluminescence; active compounds read high; z-score at 25 µM; 6% of 47,000 active; in the data active means z-score above about 3, passing the limit was not always enough;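 further: plate controls were vehicle for no effect and no enzyme for full effect; higher signal means more uncleaved substrate so more Dicer inhibition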
# * hit, by the source's call. The entries come from a sample that favours hits as a whole.
SMILES,Dicer inh
Cn1c(=O)c2c(-c3ccc(F)cc3)ccnc2n(C)c1=O,0.55
CCOCCOC(=O)C1=C(C)NC2=C(C(=O)CC(c3ccccc3)C2)C1c1ccc(F)cc1 (stereo unspecified),1.6
CNC(=S)N/N=C/c1c(O)ccc2ccccc12,0.57
O=C(NC1CCSC1=O)c1cccc(C(=O)NC2CCSC2=O)c1 (stereo unspecified),3*
Cc1ccc(OCC(=O)NNC(=O)NC(=O)c2ccccc2Cl)c2c1CCC2,-0.79
CC1CN(c2ccc(Br)cc2)c2nc3c(c(=O)n(CCCO)c(=O)n3C)n2C1 (stereo unspecified),0.9
CCOC(=O)c1cnc2cc(C3CC3)[nH]n2c1=O,-1.2
CC1=CC(c2ccc(Cl)cc2)n2nc(NC(=O)c3ccco3)nc2N1 (stereo unspecified),9.8*
Cc1ccc(-c2n[nH]c(=O)c3ccccc23)cc1S(=O)(=O)NC(C)C,3.6*
CNc1ccc(CSc2ccc(C(F)(F)F)cn2)cc1C(F)(F)F,0.76
CCN(CC)CCn1c(NCc2ccccc2O)nc2ccccc21,6.1*
COC(=O)c1ccc(N2C(=O)CC(N3CCN(C)CC3)C2=O)cc1 (stereo unspecified),0.87
CN(Cc1ccccc1)C(=O)c1ccc([N+](=O)[O-])o1,3*
Cc1ccc2c(c1)-c1cc(C)nn1C(c1cccc(O)c1O)N2 (stereo unspecified),32*
Cc1cc(=O)n2[nH]c(-c3cccs3)cc2n1,-0.3
Cn1c(CN2CCN(c3ccc(Cl)cc3)CC2)nc2ccccc21,6.1*
COc1ccc(CN2C(=O)c3oc4ccc(Cl)cc4c(=O)c3C2c2ccc(O)c(OC)c2)cc1 (stereo unspecified),1.4
COc1ccc(Cc2nnc(N)o2)cc1OC,0.68
O=C(Nc1nc(-c2ccccc2)cs1)C1CC1,6.7
CCCCCC(C)NC(=O)C1c2ccccc2Oc2ccccc21 (stereo unspecified),-0.35
CC(C)CSc1nc2ccccc2n1CC(=O)O,3.2*
CC1C2=C(CC(C)(C)CC2=O)OC2=C1C(=O)CC(C)(C)C2,-2.8
O=C(c1ccccc1)c1ccc(-n2cccc2)c([N+](=O)[O-])c1,0.38
CC(C)(C)Nc1nc(C(=O)O)nc(N2CCOCC2)n1,1.4
Cc1cccc(C)c1OCC(O)Cn1c(C)[n+](C)c2ccccc21 (stereo unspecified),-0.63
SMILES,Dicer inh
Cn1cnc(-c2ccccc2NS(=O)(=O)c2ccc(Cl)cc2)n1,0.08
O=c1[nH]c2ccccc2c(O)c1C=NCc1ccccc1,-0.78
Cc1cccc(NC(c2cccc(O)c2)c2ccc3ccc(C)nc3c2O)n1 (stereo unspecified),0.83
Cc1sc2nc(SCC(=O)N3CCCCC3)[nH]c(=O)c2c1C,-0.76
COC(=O)c1ccc(C(=O)OC)c(NC(=O)Nc2ccc(F)cc2)c1,0.73
COc1ccc(C2NC(c3ccc(OC)cc3)C(C)C(=O)C2C)cc1 (stereo unspecified),-0.54
CCN1C(=O)C2(/C(=C(/O)c3ccc(C)c(F)c3)C(=O)C(=O)N2CCN(C)C)c2ccccc21 (stereo unspecified),2.1
Fc1cccc(Cl)c1Cn1nnc(-c2cc(C(F)(F)F)cc(C(F)(F)F)c2)n1,0.81
CN(C)/C=C(\Sc1ncccn1)C(=O)c1ccc(Cl)cc1,-0.19
CCN(CC)c1ccc(C2C(C(=O)OCC3CCCO3)=C(C)NC3=C2C(=O)CCC3)cc1 (stereo unspecified),-0.2
O=c1[nH]c2nc3ccccc3n2c(O)c1Cc1ccccc1,-0.43
CC(C)(C)NC(=S)N/N=C/c1ccccc1Cl,-0.13
Cc1ccc(C)n1-c1ccc(C2(O)CCSc3ccccc32)cc1 (stereo unspecified),2.4
O=c1[nH]nc(Cc2ccccc2)c2ccccc12,4*
Cc1onc(-c2ccccc2)c1CNC(=O)c1c(-c2ccccc2)noc1C,-0.08
Cc1ccc(/C(O)=C2/C(=O)C(=O)N(c3cccnc3)C2c2cccc(O)c2)cc1 (stereo unspecified),0.33
O=[N+]([O-])c1cc(C(F)(F)F)ccc1Oc1ccc(F)cc1,24
c1ccc(CCc2nnc3c4c5c(sc4ncn23)CCCC5)cc1,0.1
Cc1cc(S(=O)(=O)O/N=C(\N)CS(=O)(=O)c2ccccc2)c(Cl)cc1Cl,-0.25
c1ccc(CN2CCC(Nc3ncnc4cc(-c5ccccc5)sc34)CC2)cc1,0.1
O=C(CSc1ccc(Cl)cc1[N+](=O)[O-])Nc1ccc(F)cc1F,-1.6
O=C(CSc1nnnn1-c1ccccc1)N1c2ccccc2Sc2ccccc21,-0.26
N#C/C(=C\Nc1cccc(F)c1)S(=O)(=O)c1ccc(Cl)cc1,-0.44
COc1ccc(OC)c(C2Oc3nc(SC)nnc3-c3ccccc3N2C(C)=O)c1 (stereo unspecified),0.05
Cc1c(C)c(C)c(S(=O)(=O)Oc2cccnc2)c(C)c1C,3.8*
SMILES,Dicer inh
S=c1[nH]nc(Cc2ccccc2)n1C1CCCCC1,0.77
CSc1sc(C(=O)O)c2c1S(=O)(=O)N(C)c1ccsc1-2,-0.85
O=S(=O)(Cc1ccccc1)c1ccc(Cl)cc1,0.84
Cc1cc(C)c2[nH]cc(C(=O)O)c(=O)c2c1,-0.19
COc1ccc(C2CC(C(F)(F)F)n3ncc(C(=O)O)c3N2)cc1OC (stereo unspecified),0.76
Cc1nc(-c2ccc(C(F)(F)F)cc2)sc1Br,18*
O=C(O)CSc1cccc(C(F)(F)F)c1,-0.68
C=CCN1Cc2ccc(C(=O)O)cc2C1,3.2*
CCc1ccc(C2C(C(=O)OCC(C)C)=C(C)NC3=C2C(=O)CC(c2cccs2)C3)s1 (stereo unspecified),2.2
Cc1ccc(-c2cn3cc(Cl)ccc3n2)cc1,0.81
Cc1ccc(-n2nc(C)c3c(C)cc(=O)oc32)cc1Cl,0.61
